Results filed as inconclusive are left out. Calls of active or inactive are those of the source. How the source made its calls: active means hit-call score of the fitted dose curve at least 0.9, where 1 is the maximum; inconclusive means response in the unintended direction; inactive means score below 0.9.
Legend:
[1] = TOX21_p53_BLA_p2_viability: Viability Assessment in the Tox21 HCT-116 p53 Agonism Beta-lactamase Assay, Phase 2 (AID 2283591);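 further: compound exposure lasted 16 h at 37 °C; actives lower the ATP signal meaning cytotoxicity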
Outline: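 Cytotoxicity readout: CellTiter-Glo ATP luminescence, 30 min at room temperature, after the beta-lactamase read. Cells were HCT116 exposed 16 h at 37C to compounds pin-transferred at 217-fold dilution from DMSO stocks.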

[2] = TOX21_p53_BLA_p3_viability: Viability Assessment in the Tox21 HCT-116 p53 Agonism Beta-lactamase Assay, Phase 3 (AID 2283593);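 further: cells exposed to compound for 16 h before reading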
Outline: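 Cellular ATP was quantified by CellTiter-Glo luminescence, read after 30 min at room temperature. Beforehand, HCT116 cells (4000/well) received compound 5 h post-seeding, 217-fold diluted from DMSO, then incubated 16 h at 37C.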

[3] = TOX21_p53_BLA_p4_viability: Viability Assessment in the Tox21 HCT-116 p53 Agonism Beta-lactamase Assay, Phase 4 (AID 2283597);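 further: hits lower the luminescence signal meaning cytotoxicity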
Outline: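 HCT-116 p53-bla cells, 4000/well, dosed after 5 h attachment and incubated 16 h at 37 °C, 5% CO2. Viability from CellTiter-Glo ATP luminescence after 30 min at room temperature, taken after the beta-lactamase read; loss of signal indicates cytotoxicity.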

[4] = target: Cellular tumor antigen p53 (Homo sapiens) (UniProt P04637); test: TOX21_p53_BLA_p4_ratio: Tox21 HCT-116 p53 Agonism Beta-lactamase Assay, Ratio, Phase 4 (AID 2283601)
Sequence of Cellular tumor antigen p53 (Homo sapiens) (P04637 whole entry, looked up): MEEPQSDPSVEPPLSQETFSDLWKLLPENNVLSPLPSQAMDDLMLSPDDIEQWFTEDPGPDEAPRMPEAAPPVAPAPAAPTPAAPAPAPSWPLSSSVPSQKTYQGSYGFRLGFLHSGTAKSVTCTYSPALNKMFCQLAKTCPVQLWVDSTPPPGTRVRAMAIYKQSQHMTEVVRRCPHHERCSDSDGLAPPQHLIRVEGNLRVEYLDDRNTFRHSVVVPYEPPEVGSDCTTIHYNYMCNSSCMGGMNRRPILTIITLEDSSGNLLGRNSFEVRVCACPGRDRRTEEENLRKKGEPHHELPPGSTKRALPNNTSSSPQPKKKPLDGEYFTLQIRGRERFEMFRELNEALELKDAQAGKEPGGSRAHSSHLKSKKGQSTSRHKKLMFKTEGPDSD
Outline: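 Signal is the blue/green (460nm/530nm) ratio of cleaved versus uncleaved CCF4-AM substrate, read after 2 h substrate loading. Cells were HCT116 carrying the p53-responsive beta-lactamase reporter, dosed 16 h at 37C, 5% CO2; CellTiter-Glo measured in parallel.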

[5] = target: Cellular tumor antigen p53 (Homo sapiens) (UniProt P04637); test: TOX21_p53_BLA_p3_ratio: Tox21 HCT-116 p53 Agonism Beta-lactamase Assay, Ratio, Phase 3 (AID 2283596)
Outline: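 HCT116 p53-bla cells (4000/well) given compound in DMSO (217-fold dilution) after 5 h, incubated 16 h at 37C. CCF4-AM substrate 2 h at room temperature; 460/530 nm emission ratio, gain fitted against DMSO.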

[6] = target: Cellular tumor antigen p53 (Homo sapiens) (UniProt P04637); test: TOX21_p53_BLA_p5_ratio: Tox21 HCT-116 p53 Agonism Beta-lactamase Assay, Ratio, Phase 5 (AID 2283599)
Outline: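 Beta-lactamase reporter ratio (blue 460 nm over green 530 nm, 405 nm excitation) after 2 h CCF4-AM loading, in HCT-116 cells exposed 16 h at 37 C to compounds pinned at 217-fold dilution. Increases relative to DMSO baseline scored.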

[7] = TOX21_p53_BLA_p5_viability: Viability Assessment in the Tox21 HCT-116 p53 Agonism Beta-lactamase Assay, Phase 5 (AID 2283600)
Outline: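 HCT-116 p53 beta-lactamase reporter cells, 4000/well, were exposed to compound (pin transfer, 217-fold dilution) for 16 hours at 37C. Cellular ATP was read by CellTiter-Glo luminescence after 30 min at room temperature.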

Measured: outcome

CCCOC(=O)Cc1ccc(OCC(=O)N(CC)CC)c(OC)c1
inactive: [1] | [2] | [3] | [4]

O=NN1CCCCC1
not listed: [2] | [4]
inactive: all other assays above

Source: PubChem BioAssay (EPA / NIEHS)
